Sampled rows, rich in hits. Any-hit rate of the full collection: about 27%.
CYP2C19 inh: blockers of cytochrome P450 2C19 activity – biochemical, luminescence, ADME assay, primary screen. P33261. CYP2C19 Supersomes, luciferin-H EGE luminescence, 30 min. inhibition, % at 5 µM. 96,000 compounds, 21% hits. AID 778, 2007;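 active means CYP2C19 inhibition above a set limit at 5 µM in the primary screen, cut at about 50% in these data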;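 further: plate controls were negative control wells for no effect and 2.5 mM tranylcypromine positive control for full effect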
CYP2C9 inhib: blockers of cytochrome P450 2C9 activity – biochemical, luminescence, ADME assay, primary screen; CYP2C9 Supersomes, luciferin-H conversion; inhibition, % at 5 µM; 96,000 compounds, 20% hits; AID 777, 2007;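 active means blocking of liver enzyme CYP2C9 beyond about 50% at 5 µM, limit read from the data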
sEH inh: soluble epoxide hydrolase inhibitors, primary screen, biochemical, human sEH; Bifunctional epoxide hydrolase 2 (Homo sapiens), P34913; recombinant human sEH enzymatic activity assay; inhibition, % at 2 µM; 91,000 compounds, 0.34% hits; in the data active means inhibition above about 80%
Target sequence (P34913 whole entry, looked up): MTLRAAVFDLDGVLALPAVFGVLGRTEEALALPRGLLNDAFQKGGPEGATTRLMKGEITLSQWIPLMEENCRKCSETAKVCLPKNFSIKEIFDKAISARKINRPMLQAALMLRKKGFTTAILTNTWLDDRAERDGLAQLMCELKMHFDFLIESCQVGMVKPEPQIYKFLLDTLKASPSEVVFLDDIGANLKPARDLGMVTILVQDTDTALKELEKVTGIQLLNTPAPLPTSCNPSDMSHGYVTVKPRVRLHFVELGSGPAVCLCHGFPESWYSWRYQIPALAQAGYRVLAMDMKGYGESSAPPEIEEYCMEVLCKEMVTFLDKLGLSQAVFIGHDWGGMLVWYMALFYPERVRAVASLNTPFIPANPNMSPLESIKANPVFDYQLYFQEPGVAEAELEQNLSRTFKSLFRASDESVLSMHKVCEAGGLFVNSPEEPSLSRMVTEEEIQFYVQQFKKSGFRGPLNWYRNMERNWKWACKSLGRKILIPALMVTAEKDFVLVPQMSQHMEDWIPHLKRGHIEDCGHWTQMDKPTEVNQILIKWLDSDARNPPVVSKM
CYP2C9 act: human CYP2C9 activators, primary screen, biochemical, luminescence. Cytochrome P450 2C9 (Homo sapiens), P11712. recombinant CYP2C9, luciferin-H conversion; hits give high values; factor 1 = untreated enzyme, 0 = blocked. activation factor at 5 µM. 96,000 compounds, 1.4% hits. AID 1024, 2008;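 active means activation factor of 2 or more for CYP2C9 at a 5 µM dose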;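 further: 0 = sulfaphenazole-blocked wells and 1 = vehicle-only wells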
CYP2C19 activ: human CYP2C19 activators, primary screen, biochemical, luminescence; Cytochrome P450 2C19 (Homo sapiens), P33261; recombinant CYP2C19, luciferin-H EGE luminescence; hits give high values; 0 = fully inhibited enzyme, 1 = untreated enzyme; activation factor at 5 µM; 96,000 tested, under 10 active;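 active means activation factor of at least 2 at 5 µM in the primary screen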;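 further: 0 = wells with 2.5 mM tranylcypromine and 1 = vehicle-only wells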
sEH act: soluble epoxide hydrolase activators, primary screen, biochemical, human sEH | purified human sEH enzymatic activity, activator screen | activation, % at 2 µM | 91,000 compounds, 0.04% hits; in the data active means activation above about 37%
The depositor's hits bear a star.

Cc1ccc(S(=O)(=O)NCC(=O)N2CCC(C)CC2)cc1 was read as CYP2C19 inh 72*, CYP2C9 inhib -3, sEH inh -10, CYP2C9 act 1, CYP2C19 activ 0.3 and sEH act 13.
COc1ccccc1-c1nnc2sc(-c3cc4ccccc4o3)nn12 was read as CYP2C19 inh 33, CYP2C9 inhib 34, sEH inh 6, CYP2C9 act 0.7, CYP2C19 activ 0.7 and sEH act -7.
Screening Cc1ccc(C(=O)N2CC(C)OC(C)C2)c(Cl)c1 (configuration not stated) returned CYP2C19 inh 20, CYP2C9 inhib -5, sEH inh 1, CYP2C9 act 1.1, CYP2C19 activ 0.8 and sEH act -4.
For CCCc1cc(=O)oc2cc3oc(C)c(C)c3cc12 the results were CYP2C19 inh 72*, CYP2C9 inhib 36, CYP2C9 act 0.6 and CYP2C19 activ 0.3.
Screening O=C1c2ccc(-c3nc4ccccc4o3)cc2C(=O)N1Cc1cccnc1 returned sEH inh -6 and sEH act 11.
Screening Cc1cccc(/C(N)=N/OC(=O)N2c3ccccc3Sc3ccccc32)c1 returned CYP2C19 inh 27, CYP2C9 inhib 54*, sEH inh -5, CYP2C9 act 0.5, CYP2C19 activ 0.7 and sEH act 5.
For COCC(=O)Nc1nc2ccc(S(C)(=O)=O)cc2s1 the results were CYP2C19 inh 63*, CYP2C9 inhib 77*, sEH inh -30, CYP2C9 act 0.2, CYP2C19 activ 0.4 and sEH act 32.
`COc1ccc(-c2nnc(SCC(=O)Nc3cc(C)on3)n2C)cc1OC` gave CYP2C19 inh 5, CYP2C9 inhib -1, sEH inh -9, CYP2C9 act 1, CYP2C19 activ 1 and sEH act 11.
Screening Cc1ccc(NC(=O)c2cc(NC(=O)c3ccco3)ccc2N2CCOCC2)cc1Cl returned CYP2C19 inh 47, CYP2C9 inhib 69*, sEH inh -11, CYP2C9 act 0.3, CYP2C19 activ 0.5 and sEH act 14.
Nn1c(SCC(=O)Nc2ccc(F)cc2)nnc1-c1ccccn1 was read as CYP2C19 inh 10, CYP2C9 inhib 11, sEH inh -6, CYP2C9 act 0.9, CYP2C19 activ 0.9 and sEH act 7.
For Cc1ccc2[nH]c3c(N4CCN(Cc5ccc6c(c5)OCO6)CC4)ncnc3c2c1 the results were CYP2C19 inh 50*, CYP2C9 inhib 88*, CYP2C9 act 0.1 and CYP2C19 activ 0.5.
C=C(C)Cn1c(SCCN2CCOCC2)nc2c1c(=O)[nH]c(=O)n2C was read as sEH inh 16 and sEH act -13.
`CSCC[C@H](NC(=O)OC(C)(C)C)c1nnc(SCc2ccc(F)cc2)o1` gave CYP2C19 inh 88*, CYP2C9 inhib 78*, sEH inh 0, CYP2C9 act 0.2, CYP2C19 activ 0.1 and sEH act 1.
For O=C(Nc1ccccc1F)c1cc2nc(C(F)F)cc(C(F)F)n2n1 the results were sEH inh 9 and sEH act -4.
Screening CCC(C)Sc1nc2ccccc2n1CC(=O)O (configuration not stated) returned CYP2C19 inh -16, CYP2C9 inhib 88*, sEH inh 2, CYP2C9 act 0.1, CYP2C19 activ 1.2 and sEH act 1.
For Cc1cc(C)n(-c2cc(C)c(C)cc2Br)n1 the results were CYP2C19 inh 26, CYP2C9 inhib -9, sEH inh 0, CYP2C9 act 1.1, CYP2C19 activ 0.7 and sEH act -1.
For COc1cccc(-c2nc(NCc3ccco3)c3ccccc3n2)c1O the results were sEH inh 4 and sEH act -3.
`O=C1CC2CS(=O)(=O)CC2N1C1CCCCC1` (configuration not stated) gave CYP2C19 inh -12, CYP2C9 inhib -10, sEH inh -3, CYP2C9 act 1.1, CYP2C19 activ 1.1 and sEH act 2.

High-throughput results: PubChem BioAssay, several laboratories
